Measured values reported in PubChem BioAssay (EPA / NIEHS).
Calls of active or inactive are those of the source. The calls were made as follows: active = hit-call score of the fitted dose curve at least 0.9, where 1 is the maximum; inactive = score below 0.9.

Legend:
Conditions in all cases: mRNA level, 48 h; actives raise or lower the signal
[1] = read-out: Insulin-like growth factor-binding protein 1 (IGFBP1), IGFBP1 (gene 3484); test: LTEA_HepaRG_IGFBP1: Life Technologies and Expression Analysis (LTEA) Assay for Insulin-like growth factor-binding protein 1 (IGFBP1) using HepaRG (AID 2283508)
Summary of the method: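 Thawed HepaRG cells are plated for 48 h, switched to serum-free induction medium, then dosed in duplicate for another 48 h (100 uM top, half-log steps). Lysates in RLT go to qRT-PCR, and gain or loss of signal is fitted relative to vehicle.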

[2] = read-out: Interleukin 6 (IL6), IL6 (gene 3569); test: LTEA_HepaRG_IL6: Life Technologies and Expression Analysis (LTEA) Assay for Interleukin 6 (IL6) using HepaRG (AID 2283509)
Summary of the method: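 HepaRG cells exposed in duplicate for 48 h to eight half-log concentrations, top 100 uM, in 0.5% DMSO serum-free induction medium. mRNA measured by qRT-PCR, normalized to ACTB, GAPDH and POLR2A. Bidirectional fit versus DMSO.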

[3] = read-out: Potassium channel subfamily K member 1 (KCNK1), KCNK1 (gene 3775); test: LTEA_HepaRG_KCNK1: Life Technologies and Expression Analysis (LTEA) Assay for Potassium channel subfamily K member 1 (KCNK1) using HepaRG (AID 2283511)
Summary of the method: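 Differentiated HepaRG cells, 48 h exposure in serum-free induction medium with 0.5% DMSO; 8 concentrations, half-log from 100 uM, duplicate. KCNK1 mRNA by qRT-PCR, normalized to ACTB, GAPDH, POLR2A; bidirectional fit vs DMSO.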

[4] = read-out: Keratin 19 (KRT19), KRT19 (gene 3880); test: LTEA_HepaRG_KRT19: Life Technologies and Expression Analysis (LTEA) Assay for Keratin 19 (KRT19) using HepaRG (AID 2283512)
Summary of the method: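 KRT19 transcript levels, measured by Fluidigm qRT-PCR against three housekeeping genes, are fitted for gain or loss of signal relative to DMSO. Human HepaRG cells receive test chemicals (top 100 uM, half-log steps, 0.5% DMSO) for 48 hours.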

[5] = read-out: JUN Transcription Factor, JUN (gene 3725); test: LTEA_HepaRG_JUN: Life Technologies and Expression Analysis (LTEA) Assay for JUN Transcription Factor using HepaRG (AID 2283513)
Summary of the method: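 Differentiated HepaRG cells were exposed to chemicals for 48 h in serum-free induction medium, 8 concentrations from 100 uM in half-log steps, 0.5% DMSO vehicle, in duplicate. JUN mRNA was quantified by TaqMan qRT-PCR, normalized to ACTB, GAPDH, POLR2A.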

[6] = read-out: Lipase C (LIPC), LIPC (gene 3990); test: LTEA_HepaRG_LIPC: Life Technologies and Expression Analysis (LTEA) Assay for Lipase C (LIPC) using HepaRG (AID 2283514)
Summary of the method: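 HepaRG cells, 48 h after plating, treated in duplicate for 48 h in serum-free induction medium over 8 half-log concentrations from 100 uM, 0.5% DMSO. LIPC mRNA by TaqMan qRT-PCR normalized to ACTB/GAPDH/POLR2A; bidirectional fit versus DMSO.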

[7] = read-out: Lipoprotein lipase (LPL), LPL (gene 4023); test: LTEA_HepaRG_LPL: Life Technologies and Expression Analysis (LTEA) Assay for Lipoprotein lipase (LPL) using HepaRG (AID 2283515)
Summary of the method: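 Differentiated HepaRG cells, plated 48 h, then exposed 48 h in serum-free induction medium to 8 concentrations (top 100 uM, half-log steps) in 0.5% DMSO, duplicate. LPL mRNA measured by qRT-PCR, normalized to ACTB, GAPDH and POLR2A.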

[8] = read-out: MicroRNA 122 (MIR122), gene 406906; test: LTEA_HepaRG_MIR122: Life Technologies and Expression Analysis (LTEA) Assay for MicroRNA 122 (MIR122) using HepaRG (AID 2283516); also: the transcript read is the microRNA miR-122
Summary of the method: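 Differentiated human HepaRG cells were exposed 48 h in serum-free induction medium to eight half-log concentrations (top 100 uM, 0.5% DMSO). Transcript level was measured by TaqMan qRT-PCR, normalized to ACTB, GAPDH and POLR2A, and fitted bidirectionally versus DMSO.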

[9] = read-out: matrix metalloproteinase-10 (MMP10), MMP10 (gene 4319); test: LTEA_HepaRG_MMP10: Life Technologies and Expression Analysis (LTEA) Assay for matrix metalloproteinase-10 (MMP10) using HepaRG (AID 2283517)
Summary of the method: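 Differentiated HepaRG cells in serum-free induction medium exposed 48 h in duplicate to 8-point half-log series up to 100 uM in 0.5% DMSO. mRNA quantified by qRT-PCR, normalised to ACTB, GAPDH, POLR2A; bidirectional fit versus DMSO.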

[10] = read-out: MYC, MYC (gene 4609); test: LTEA_HepaRG_MYC: Life Technologies and Expression Analysis (LTEA) Assay for MYC using HepaRG (AID 2283518)
Summary of the method: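 HepaRG, ~100,000 cells/well, collagen I; 48 h plating; serum-free induction medium; 48 h dosing, duplicate, 100 uM top, half-log, 0.5% DMSO; total RNA → qRT-PCR MYC; gain/loss fit vs DMSO.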

[11] = read-out: matrix metalloproteinase-3 (MMP3), MMP3 (gene 4314); test: LTEA_HepaRG_MMP3: Life Technologies and Expression Analysis (LTEA) Assay for matrix metalloproteinase-3 (MMP3) using HepaRG (AID 2283519)
Summary of the method: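 HepaRG cells (~100,000/well) in serum-free induction medium were dosed in duplicate for 48 h with an 8-point half-log series from 100 uM, 0.5% DMSO. MMP3 mRNA was quantified by Fluidigm TaqMan qRT-PCR, normalized to three housekeeping genes.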

[12] = read-out: Paternally Expressed 10 (PEG10), PEG10 (gene 23089); test: LTEA_HepaRG_PEG10: Life Technologies and Expression Analysis (LTEA) Assay for Paternally Expressed 10 (PEG10) using HepaRG (AID 2283520)
Summary of the method: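 Differentiated HepaRG cells, plated 48 h then switched to serum-free induction medium, were exposed in duplicate for 48 h to eight half-log concentrations topping at 100 uM in 0.5% DMSO. PEG10 mRNA was quantified by TaqMan qRT-PCR, normalised to ACTB, GAPDH and POLR2A.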

[13] = read-out: Protein phosphatase 2A (PPP2R4), PTPA (gene 5524); test: LTEA_HepaRG_PPP2R4: Life Technologies and Expression Analysis (LTEA) Assay for Protein phosphatase 2A (PPP2R4) using HepaRG (AID 2283522)
Summary of the method: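 Differentiated HepaRG cells in serum-free induction medium were exposed in duplicate for 48 h to eight concentrations, top 100 uM with half-log dilutions, in 0.5% DMSO. PPP2R4 mRNA was quantified by TaqMan qRT-PCR, normalized to ACTB, GAPDH and POLR2A.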

[14] = read-out: Phosphatase and tensin (PTEN), PTEN (gene 5728); test: LTEA_HepaRG_PTEN: Life Technologies and Expression Analysis (LTEA) Assay for Phosphatase and tensin (PTEN) using HepaRG (AID 2283523)
Summary of the method: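 HepaRG cells, 48 h after plating, exposed in duplicate for 48 h in serum-free induction medium to 8 half-log concentrations up to 100 uM (0.5% DMSO). PTEN mRNA by qRT-PCR, normalized to ACTB, GAPDH, POLR2A; bidirectional fit versus DMSO.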

[15] = read-out: solute carrier (SLC22A1), SLC22A1 (gene 6580); test: LTEA_HepaRG_SLC22A1: Life Technologies and Expression Analysis (LTEA) Assay for solute carrier (SLC22A1) using HepaRG (AID 2283524)
Summary of the method: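 Differentiated human HepaRG cells in serum-free induction medium, exposed 48 h in duplicate to 8-point half-log series from 100 µM top in 0.5% DMSO. SLC22A1 mRNA by TaqMan qRT-PCR normalized to ACTB, GAPDH, POLR2A; bidirectional fit versus DMSO.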

[16] = read-out: Pyruvate Dehydrogenase Kinase 4 (PDK4), PDK4 (gene 5166); test: LTEA_HepaRG_PDK4: Life Technologies and Expression Analysis (LTEA) Assay for Pyruvate Dehydrogenase Kinase 4 (PDK4) using HepaRG (AID 2283525)
Summary of the method: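 HepaRG cells plated 48 h, then switched to serum-free induction medium and exposed in duplicate for 48 h to 8 half-log concentrations from 100 uM in 0.5% DMSO. PDK4 mRNA measured by qRT-PCR, normalized to ACTB, GAPDH and POLR2A; bidirectional fit versus DMSO.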

[17] = read-out: NAD(P)H dehydrogenase [quinone] 1 (NQO1), NQO1 (gene 1728); test: LTEA_HepaRG_NQO1: Life Technologies and Expression Analysis (LTEA) Assay for NAD(P)H dehydrogenase [quinone] 1 (NQO1) using HepaRG (AID 2283526)
Summary of the method: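 Differentiated HepaRG cells, plated 48 h and then switched to serum-free induction medium, were exposed in duplicate for 48 h to 8-point half-log concentrations up to 100 uM in 0.5% DMSO. mRNA measured by qRT-PCR, normalized to ACTB, GAPDH, POLR2A; bidirectional fit versus DMSO.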

[18] = read-out: Nuclear factor erythroid 2-related factor 2 (Homo sapiens) (UniProt Q16236); test: LTEA_HepaRG_NFE2L2: Life Technologies and Expression Analysis (LTEA) Assay for Nuclear factor erythroid 2-related factor 2 (NFE2L2) Transcription Factor using HepaRG (AID 2283527);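 also: TaqMan qRT-PCR transcript level normalised to ACTB GAPDH and POLR2A housekeeping genes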
Summary of the method: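 Differentiated human HepaRG cells, serum-free induction medium, exposed 48 h in duplicate to eight half-log concentrations up to 100 uM in 0.5% DMSO. NFE2L2 mRNA by Fluidigm TaqMan qRT-PCR, normalised to ACTB, GAPDH, POLR2A; bidirectional change versus DMSO.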

[19] = read-out: Nuclear factor NF-kappa-B p105 subunit (Homo sapiens) (UniProt P19838); test: LTEA_HepaRG_NFKB1: Life Technologies and Expression Analysis (LTEA) Assay for Nuclear Factor Kappa B Subunit 1 (NFKB1) using HepaRG (AID 2283521);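 also: TaqMan qRT-PCR transcript normalised to ACTB GAPDH and POLR2A housekeeping genes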
Summary of the method: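 Differentiated human HepaRG cells in serum-free induction medium with 0.5% DMSO were exposed for 48 h to eight half-log concentrations, top 100 uM, in duplicate. NFKB1 mRNA measured by Fluidigm TaqMan qRT-PCR, normalised to ACTB, GAPDH and POLR2A; bidirectional fit versus DMSO.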

[20] = read-out: Interleukin 6 Receptor (IL6R), IL6R (gene 3570); test: LTEA_HepaRG_IL6R: Life Technologies and Expression Analysis (LTEA) Assay for Interleukin 6 Receptor (IL6R) using HepaRG (AID 2283510)
Summary of the method: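 Differentiated human HepaRG cells, plated 48 h then switched to serum-free induction medium, were dosed in duplicate for 48 h at eight half-log concentrations up to 100 uM in 0.5% DMSO. IL6R mRNA quantified by qRT-PCR, normalized to ACTB/GAPDH/POLR2A; bidirectional fit versus DMSO.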

Measured: AC50

Sequence of Nuclear factor NF-kappa-B p105 subunit (Homo sapiens) (P19838 whole entry, looked up): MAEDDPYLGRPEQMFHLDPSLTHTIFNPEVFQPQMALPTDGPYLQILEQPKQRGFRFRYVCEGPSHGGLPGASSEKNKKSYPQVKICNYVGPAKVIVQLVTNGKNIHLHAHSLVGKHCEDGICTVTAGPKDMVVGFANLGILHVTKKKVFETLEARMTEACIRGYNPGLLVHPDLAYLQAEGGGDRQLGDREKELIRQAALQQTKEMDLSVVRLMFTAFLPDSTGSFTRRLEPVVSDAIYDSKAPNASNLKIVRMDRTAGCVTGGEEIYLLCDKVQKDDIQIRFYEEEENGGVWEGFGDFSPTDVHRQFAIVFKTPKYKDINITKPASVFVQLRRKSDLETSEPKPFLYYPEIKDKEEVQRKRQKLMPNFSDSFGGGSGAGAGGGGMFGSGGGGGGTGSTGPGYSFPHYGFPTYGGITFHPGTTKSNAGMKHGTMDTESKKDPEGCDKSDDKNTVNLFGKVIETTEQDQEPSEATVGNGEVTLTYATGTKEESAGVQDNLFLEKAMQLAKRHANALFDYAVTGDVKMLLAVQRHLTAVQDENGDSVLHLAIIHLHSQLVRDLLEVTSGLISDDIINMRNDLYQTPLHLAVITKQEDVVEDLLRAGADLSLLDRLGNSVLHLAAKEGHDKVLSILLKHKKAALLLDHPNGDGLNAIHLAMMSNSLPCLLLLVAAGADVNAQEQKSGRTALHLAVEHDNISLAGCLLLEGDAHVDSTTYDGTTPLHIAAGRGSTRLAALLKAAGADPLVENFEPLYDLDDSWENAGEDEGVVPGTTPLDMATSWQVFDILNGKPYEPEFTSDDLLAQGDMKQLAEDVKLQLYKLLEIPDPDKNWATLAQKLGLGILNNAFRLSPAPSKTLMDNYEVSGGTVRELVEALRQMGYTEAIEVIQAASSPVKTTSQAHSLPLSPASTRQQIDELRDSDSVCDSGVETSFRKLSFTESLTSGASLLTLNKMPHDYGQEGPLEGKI
Sequence of Nuclear factor erythroid 2-related factor 2 (Homo sapiens) (Q16236 whole entry, looked up): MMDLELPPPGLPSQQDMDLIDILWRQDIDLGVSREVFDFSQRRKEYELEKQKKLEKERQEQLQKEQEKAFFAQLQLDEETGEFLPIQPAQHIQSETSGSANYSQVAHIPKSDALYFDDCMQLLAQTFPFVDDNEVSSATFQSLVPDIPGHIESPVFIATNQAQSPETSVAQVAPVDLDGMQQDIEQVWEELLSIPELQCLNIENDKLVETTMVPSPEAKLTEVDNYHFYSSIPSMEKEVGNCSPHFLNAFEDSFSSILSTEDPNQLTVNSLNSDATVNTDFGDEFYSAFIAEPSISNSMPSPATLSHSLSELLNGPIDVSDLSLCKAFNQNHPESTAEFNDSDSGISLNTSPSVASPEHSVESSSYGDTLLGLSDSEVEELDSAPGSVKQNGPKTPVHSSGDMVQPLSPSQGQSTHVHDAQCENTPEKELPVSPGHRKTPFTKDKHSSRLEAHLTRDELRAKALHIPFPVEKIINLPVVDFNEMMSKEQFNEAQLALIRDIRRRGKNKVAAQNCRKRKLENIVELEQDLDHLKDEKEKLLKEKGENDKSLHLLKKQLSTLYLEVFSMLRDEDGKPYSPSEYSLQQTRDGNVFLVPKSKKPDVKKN

COCCOC[C@H](CC1(C(=O)NC2CCC(C(=O)O)CC2)CCCC1)C(=O)Oc1ccc2c(c1)CCC2 (some centres undefined)
not listed: [19] | [20]
inactive: all other assays above

Cc1cccc(Nc2cc(Cl)nc(SCC(=O)O)n2)c1C
not listed: [16] | [20]
inactive: all other assays above

CC(=O)C(C)=CC1C(C)=CCCC1(C)C (centres undefined)
not listed: [19] | [20]
inactive: all other assays above

CC1=C(/C=C/C(C)=C/C=C/C(C)=C/CO)C(C)(C)CCC1
active: [11] 23.1 µM | [15] 10.4 µM | [17] 52.2 µM
not listed: [1]
inactive: all other assays above

O=c1c(O)c(-c2ccc(O)c(O)c2)oc2cc(O)cc(O)c12
active: [6] 80.5 µM
not listed: [3] | [20]
inactive: all other assays above

CCCCCCCCCCO
not listed: [20]
inactive: all other assays above

C=CCOC(=O)c1ccccc1C(=O)OCC=C
not listed: [1]
inactive: all other assays above
